# Data from PubChem BioAssay (NCI).
# The panel holds about 83,000 compounds, 20% with a hit somewhere; the sample as a whole holds those more often.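 Note: values are percent growth. 100 is the growth of untreated cells, values between 100 and 0 indicate rising inhibition; between -100 and 0 indicates cell death.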 Values without a mark were called inactive. Calls of active or inactive are those of the source. Rule for the calls: active = growth percent below 10; inactive = the rest.
# Key:
# Experiment in all cases: NCI-60 one-dose screen, 48 h (100 = growth as untreated, 0 = no growth, -100 = all killed)
# Conditions in all cases: 10 µM unless noted
# SK-MEL-2 melanoma = system: SK-MEL-2 melanoma
# EKVX NSCLC = system: EKVX NSCLC
# SN12C renal = system: SN12C renal
# UO-31 renal = system: UO-31 renal
# TK-10 renal = system: TK-10 renal
# ACHN renal = system: ACHN renal
# CAKI-1 renal = system: CAKI-1 renal
# A498 renal = system: A498 renal
# CCRF-CEM leukemia = system: CCRF-CEM leukemia
# MOLT-4 leukemia = system: MOLT-4 leukemia
# SR leukemia = system: SR leukemia
# RPMI-8226 leukemia = system: RPMI-8226 leukemia
# OVCAR-8 ovarian = system: OVCAR-8 ovarian
# OVCAR-5 ovarian = system: OVCAR-5 ovarian
# OVCAR-4 ovarian = system: OVCAR-4 ovarian
# SK-OV-3 ovarian = system: SK-OV-3 ovarian
# IGROV1 ovarian = system: IGROV1 ovarian
# OVCAR-3 ovarian = system: OVCAR-3 ovarian
# HS 578T breast = system: HS 578T breast
# NCI/ADR-RES ovarian = system: NCI/ADR-RES ovarian
Structure (SMILES),growth (SK-MEL-2 melanoma),growth (EKVX NSCLC),growth (SN12C renal),growth (UO-31 renal),growth (TK-10 renal),growth (ACHN renal),growth (CAKI-1 renal),growth (A498 renal),growth (CCRF-CEM leukemia),growth (MOLT-4 leukemia),growth (SR leukemia),growth (RPMI-8226 leukemia),growth (OVCAR-8 ovarian),growth (OVCAR-5 ovarian),growth (OVCAR-4 ovarian),growth (SK-OV-3 ovarian),growth (IGROV1 ovarian),growth (OVCAR-3 ovarian),growth (HS 578T breast),growth (NCI/ADR-RES ovarian)
COc1ccc(-c2cn3c(ccc4ccccc43)n2)cc1,109%,72.1%,89.9%,56.1%,126%,81.3%,92.7%,116%,99.2%,113%,102%,92.1%,98.8%,112%,101%,92.8%,78.3%,89.7%,96.2%,96.3%
Cn1c(=O)c2c(ncn2CC[N+](C)(C)C)n(C)c1=O,99.7%,94.6%,103%,91.7%,91.8%,110%,102%,115%,109%,104%,94.7%,104%,105%,105%,105%,99.4%,102%,105%,110%,102%
CC[C@H](CO)Nc1nc(NCc2ccccc2)n2ncc(C(C)C)c2n1,11.1%,0.263% (active),17.1%,10%,15.6%,4.26% (active),9.58% (active),-21% (active),-0.868% (active),-12.9% (active),-44.9% (active),-40.6% (active),28.6%,22.4%,11.8%,51.5%,14.5%,5.88% (active),7.24% (active),19.5%
c1ccc(-c2nc(N3CCOCC3)c3c4c(sc3n2)CCCCC4)nc1,61.7%,50.1%,69%,35.7%,45.1%,65.1%,46.2%,9.92% (active),79.9%,58.9%,59.6%,35.5%,81.2%,58.3%,51%,32.9%,24%,74.2%,65%,27.3%
CC1=NNC(=O)C1C (stereo not given),99.8%,102%,96.1%,88.2%,377%,103%,81.5%,88.6%,97.1%,145%,121%,73.1%,83.3%,122%,128%,101%,106%,109%,90.8%,105%
COc1ccc(C(=O)COc2ccc(/C=C3\Oc4ccc(Cl)cc4C3=O)cc2)cc1,71.1%,86.8%,103%,83.4%,105%,109%,98.1%,109%,122%,-17.8% (active),-22.4% (active),181%,76.6%,103%,86.3%,98.7%,32.9%,113%,91.8%,88.6%
CCN(CC)CC(C)Nc1ccc([N+](=O)[O-])c2sc3ccccc3c(=O)c12 (stereo not given),26.8%,34.5%,37.2%,0.595% (active),49.5%,7.58% (active),18.1%,29.8%,15.2%,-24% (active),-32.3% (active),-29.7% (active),24.6%,53.9%,32.9%,33.8%,22.3%,36.6%,27.7%,34.7%
CCOC(=O)/C=C/C(=O)[C@H](CC(C)C)NC(=O)[C@H](Cc1ccccc1)NC(=O)OCc1ccccc1,99.8%,100%,57.2%,44.7%,50.1%,47.5%,74.8%,77.6%,-18.5% (active),0.254% (active),-8.81% (active),-19.9% (active),72.8%,90.8%,91.9%,102%,75.6%,30%,93.4%,89.6%
COc1ccc(C/C(C)=C(\c2ccc(Cl)cc2)c2ccc(OCCN3CCCCCC3)cc2)cc1,90.5%,91.7%,78.3%,67.9%,90.3%,86.4%,84.1%,92.1%,61.6%,58.7%,9.97% (active),54.3%,89.4%,82.5%,95.7%,103%,78.1%,80.4%,98.4%,85.7%
O=C1/C(=C/c2ccc(Cl)c(Cl)c2)CN(C(=O)CCN2CCC(=NO)CC2)C/C1=C\c1ccc(Cl)c(Cl)c1,-86.9% (active),-85.1% (active),-97.3% (active),-95.7% (active),-88.9% (active),-98.4% (active),-92.1% (active),-92% (active),-28.2% (active),-21.7% (active),-14% (active),-37.2% (active),-95.5% (active),-71.3% (active),-96.6% (active),-55.7% (active),-63.3% (active),-97.8% (active),-28.5% (active),-60.2% (active)
CCN(CC)c1ccc(/C=C/C2=[N+](C)c3ccccc3C2(C)C)cc1,-1.48% (active),0.0796% (active),1.41% (active),22.1%,28.7%,-1.03% (active),-8.77% (active),50.7%,7.5% (active),15.1%,28.1%,-20.9% (active),24.7%,34.7%,40.6%,-0.178% (active),18.6%,5.97% (active),27%,84.8%
C/C=C/C(N)=O,119%,95.9%,106%,91.7%,105%,96.8%,98%,108%,35.6%,96.2%,92%,109%,106%,100%,107%,110%,106%,99%,99.9%,106%
CC(C)(C)n1cc(-c2ccnc(NCCNS(=O)(=O)c3ccccc3)c2)c(-c2cccc(O)c2)n1,68.8%,63.4%,71.8%,61.3%,92%,67.1%,63.8%,55.1%,46.5%,38.2%,27.3%,22.2%,67.2%,78.4%,60.6%,88.4%,76%,74.4%,62.4%,74.8%
CCN(CC)CCCC(C)NCCCNc1cccc2cccnc12 (stereo not given),112%,101%,86.5%,72.2%,97.7%,108%,98.4%,81.8%,96.9%,94.1%,91%,96.9%,91.9%,125%,83.2%,89.2%,99.7%,89.8%,105%,92.3%
O=C(CN1CCN(c2cc3c(cc2F)c(=O)c(C(=O)N/N=C/c2ccccc2)cn3C2CC2)CC1)N/N=C\c1ccccc1,86.1%,66.6%,65.7%,53.3%,89.1%,72%,78.1%,78.7%,60.9%,42.7%,61%,39.2%,73.9%,98.6%,89.8%,124%,54.4%,77%,84.8%,77.1%
CC1(C)CC(C(=O)OCCCCCCCCCCC[P+](c2ccccc2)(c2ccccc2)c2ccccc2)C(C)(C)N1O (stereo not given),-45.8% (active),-32.6% (active),-36% (active),-74.4% (active),-72.1% (active),109%,-57.9% (active),-94.8% (active),-32.8% (active),-56.9% (active),-58.4% (active),-43.8% (active),-39% (active),-62.9% (active),-31.5% (active),-19.5% (active),-58.7% (active),-95.9% (active),-44% (active),14.6%
